In the supplement of paper PMC10849652:
About 7,900 targets were measured; listed, in parts, are those with a hit and a random draw of the rest. About 0.6% of all pairs of compound and target were hits. Values without a mark were called inactive.

Key:
Experiment in all cases: log2 fold change, soluble protein after heating vs DMSO (PISA); higher = thermal stabilisation; K562 cells, 10 uM, 30 min; active = over 0.2 and 3.5 SD of the protein, either way, in both replicates (recomputed)
[1] = compound: CS(=O)(=O)c1ccc(-c2cnc(N)c(C(=O)Nc3ccccc3)n2)cc1
Procedure, shortened: (§1)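 For each measurement, 10 μM compound was applied for 30 min to K562 cells at 2×10^6 cells/mL. Aliquots were heated for 3 min across 48°C-58°C, pooled, and extracted in PBS with 0.5% NP-40 at 4°C; the supernatant after 21,000xg for 90 min was soluble protein. This was quantified by TMTpro 16plex LC-MS/MS with channel sums equalised, and thermal stability was reported relative to control samples from duplicates, on a log2 fold-change scale.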

crizotinib = compound: C[C@@H](Oc1cc(-c2cnn(C3CCNCC3)c2)cnc1N)c1c(Cl)ccc(F)c1Cl [crizotinib]
Procedure, shortened: as §1

[2] = compound: C[C@@H]1COCCN1C2=NC(=NC(=C2)C3(CC3)S(=O)(=O)C)C4=C5C=CNC5=CC=C4
Procedure, shortened: as §1

[3] = compound: C[C@H](C1=CC=C(C=C1)C(=O)NC2=C3C=CNC3=NC=C2)N
Procedure, shortened: as §1

duvelisib = compound: C[C@H](Nc1ncnc2nc[nH]c12)c1cc2cccc(Cl)c2c(=O)n1-c1ccccc1 [duvelisib]
Procedure, shortened: as §1

gandotinib = compound: Cc1cc(Nc2cc(CN3CCOCC3)c3nc(C)c(Cc4ccc(Cl)cc4F)n3n2)n[nH]1 [gandotinib]
Procedure, shortened: as §1

tozasertib = compound: Cc1cc(Nc2cc(N3CCN(C)CC3)nc(Sc3ccc(NC(=O)C4CC4)cc3)n2)n[nH]1 [tozasertib]
Procedure, shortened: as §1

[4] = compound: Cc1cc(SCc2sc(-c3ccc(C(F)(F)F)cc3)nc2C)ccc1OCC(=O)O
Procedure, shortened: as §1

doramapimod = compound: Cc1ccc(-n2nc(C(C)(C)C)cc2NC(=O)Nc2ccc(OCCN3CCOCC3)c3ccccc23)cc1 [doramapimod]
Procedure, shortened: as §1

ispinesib = compound: Cc1ccc(C(=O)N(CCCN)[C@@H](c2nc3cc(Cl)ccc3c(=O)n2Cc2ccccc2)C(C)C)cc1 [ispinesib]
Procedure, shortened: as §1

bafetinib = compound: Cc1ccc(NC(=O)c2ccc(CN3CC[C@H](N(C)C)C3)c(C(F)(F)F)c2)cc1Nc1nccc(-c2cncnc2)n1 [bafetinib]
Procedure, shortened: as §1

[5] = compound: Cc1cccc(CC(=O)N2CCc3c2ccc(-c2cn(C)c4ncnc(N)c24)c3F)n1
Procedure, shortened: as §1

nilotinib = compound: Cc1cn(-c2cc(NC(=O)c3ccc(C)c(Nc4nccc(-c5cccnc5)n4)c3)cc(C(F)(F)F)c2)cn1 [nilotinib]
Procedure, shortened: as §1

[6] = compound: Cc1nc(Nc2n[nH]c3c2CN(C(=O)N[C@H](CN(C)C)c2ccccc2)C3(C)C)c2sccc2n1
Procedure, shortened: as §1

dasatinib = compound: Cc1nc(Nc2ncc(C(=O)Nc3c(C)cccc3Cl)s2)cc(N2CCN(CCO)CC2)n1 [dasatinib]
Procedure, shortened: as §1

[7] = compound: Cc1ncc(-c2ccnc(Nc3ccc(S(C)(=O)=O)cc3)n2)n1C(C)C
Procedure, shortened: as §1

[8] = compound: Cn1cc(-c2ccc3c(c2)CCN3C(=O)Cc2cccc(C(F)(F)F)c2)c2c(N)ncnc21
Procedure, shortened: as §1

[9] = compound: Cn1cc(-c2ccc3nnc(C(F)(F)c4ccc5ncccc5c4)n3n2)cn1
Procedure, shortened: as §1

tipifarnib = compound: Cn1cncc1[C@@](N)(c1ccc(Cl)cc1)c1ccc2c(c1)c(-c1cccc(Cl)c1)cc(=O)n2C [tipifarnib]
Procedure, shortened: as §1

mubritinib = compound: FC(F)(F)c1ccc(/C=C/c2nc(COc3ccc(CCCCn4ccnn4)cc3)co2)cc1 [mubritinib]
Procedure, shortened: as §1

Sequence of UniProt Q9BZL6 (Q9BZL6 whole entry, looked up): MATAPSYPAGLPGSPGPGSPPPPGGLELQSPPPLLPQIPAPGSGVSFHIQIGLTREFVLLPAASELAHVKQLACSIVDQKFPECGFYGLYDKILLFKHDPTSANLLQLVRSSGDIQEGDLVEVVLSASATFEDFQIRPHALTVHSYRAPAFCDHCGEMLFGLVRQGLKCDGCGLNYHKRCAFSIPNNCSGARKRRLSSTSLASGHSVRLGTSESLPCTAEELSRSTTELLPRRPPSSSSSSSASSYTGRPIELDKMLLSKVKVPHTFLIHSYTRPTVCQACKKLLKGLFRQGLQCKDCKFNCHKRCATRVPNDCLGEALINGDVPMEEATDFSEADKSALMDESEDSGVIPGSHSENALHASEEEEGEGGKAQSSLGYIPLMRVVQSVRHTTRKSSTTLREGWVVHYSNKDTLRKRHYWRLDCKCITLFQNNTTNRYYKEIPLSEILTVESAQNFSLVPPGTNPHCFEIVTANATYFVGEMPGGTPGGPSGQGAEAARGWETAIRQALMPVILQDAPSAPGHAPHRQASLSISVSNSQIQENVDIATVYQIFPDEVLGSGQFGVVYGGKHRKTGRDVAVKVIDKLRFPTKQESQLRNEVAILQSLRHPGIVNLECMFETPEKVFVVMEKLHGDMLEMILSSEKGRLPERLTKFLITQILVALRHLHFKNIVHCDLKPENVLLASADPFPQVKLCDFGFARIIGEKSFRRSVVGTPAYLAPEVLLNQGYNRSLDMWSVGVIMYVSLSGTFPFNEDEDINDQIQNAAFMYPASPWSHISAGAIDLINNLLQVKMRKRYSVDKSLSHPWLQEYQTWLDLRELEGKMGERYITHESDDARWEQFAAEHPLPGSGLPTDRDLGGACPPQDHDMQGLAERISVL
Sequence of UniProt Q99460 (Q99460 whole entry, looked up): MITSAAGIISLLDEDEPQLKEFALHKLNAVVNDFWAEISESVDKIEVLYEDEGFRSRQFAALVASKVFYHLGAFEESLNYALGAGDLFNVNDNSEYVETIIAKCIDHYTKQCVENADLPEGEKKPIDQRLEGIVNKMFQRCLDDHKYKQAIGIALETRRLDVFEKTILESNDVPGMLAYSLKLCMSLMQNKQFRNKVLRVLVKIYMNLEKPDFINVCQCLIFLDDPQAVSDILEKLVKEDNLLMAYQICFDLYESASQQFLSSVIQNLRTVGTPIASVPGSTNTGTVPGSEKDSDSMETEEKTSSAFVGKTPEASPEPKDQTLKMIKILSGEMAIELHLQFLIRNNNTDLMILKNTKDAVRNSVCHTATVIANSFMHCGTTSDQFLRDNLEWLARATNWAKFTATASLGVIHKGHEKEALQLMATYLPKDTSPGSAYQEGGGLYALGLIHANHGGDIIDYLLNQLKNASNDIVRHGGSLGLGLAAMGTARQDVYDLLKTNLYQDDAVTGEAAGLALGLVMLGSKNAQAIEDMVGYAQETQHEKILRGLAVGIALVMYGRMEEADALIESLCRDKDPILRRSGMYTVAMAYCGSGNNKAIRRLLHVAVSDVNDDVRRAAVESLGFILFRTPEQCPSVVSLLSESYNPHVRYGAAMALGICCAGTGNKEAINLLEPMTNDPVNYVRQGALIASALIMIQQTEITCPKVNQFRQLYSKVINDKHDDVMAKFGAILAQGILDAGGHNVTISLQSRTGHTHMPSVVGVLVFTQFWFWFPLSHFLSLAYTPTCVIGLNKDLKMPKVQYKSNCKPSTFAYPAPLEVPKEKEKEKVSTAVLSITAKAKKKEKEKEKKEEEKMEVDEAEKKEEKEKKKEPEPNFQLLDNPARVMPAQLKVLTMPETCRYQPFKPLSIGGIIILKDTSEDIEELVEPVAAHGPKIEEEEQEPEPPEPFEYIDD
Sequence of UniProt Q14997 (Q14997 whole entry, looked up): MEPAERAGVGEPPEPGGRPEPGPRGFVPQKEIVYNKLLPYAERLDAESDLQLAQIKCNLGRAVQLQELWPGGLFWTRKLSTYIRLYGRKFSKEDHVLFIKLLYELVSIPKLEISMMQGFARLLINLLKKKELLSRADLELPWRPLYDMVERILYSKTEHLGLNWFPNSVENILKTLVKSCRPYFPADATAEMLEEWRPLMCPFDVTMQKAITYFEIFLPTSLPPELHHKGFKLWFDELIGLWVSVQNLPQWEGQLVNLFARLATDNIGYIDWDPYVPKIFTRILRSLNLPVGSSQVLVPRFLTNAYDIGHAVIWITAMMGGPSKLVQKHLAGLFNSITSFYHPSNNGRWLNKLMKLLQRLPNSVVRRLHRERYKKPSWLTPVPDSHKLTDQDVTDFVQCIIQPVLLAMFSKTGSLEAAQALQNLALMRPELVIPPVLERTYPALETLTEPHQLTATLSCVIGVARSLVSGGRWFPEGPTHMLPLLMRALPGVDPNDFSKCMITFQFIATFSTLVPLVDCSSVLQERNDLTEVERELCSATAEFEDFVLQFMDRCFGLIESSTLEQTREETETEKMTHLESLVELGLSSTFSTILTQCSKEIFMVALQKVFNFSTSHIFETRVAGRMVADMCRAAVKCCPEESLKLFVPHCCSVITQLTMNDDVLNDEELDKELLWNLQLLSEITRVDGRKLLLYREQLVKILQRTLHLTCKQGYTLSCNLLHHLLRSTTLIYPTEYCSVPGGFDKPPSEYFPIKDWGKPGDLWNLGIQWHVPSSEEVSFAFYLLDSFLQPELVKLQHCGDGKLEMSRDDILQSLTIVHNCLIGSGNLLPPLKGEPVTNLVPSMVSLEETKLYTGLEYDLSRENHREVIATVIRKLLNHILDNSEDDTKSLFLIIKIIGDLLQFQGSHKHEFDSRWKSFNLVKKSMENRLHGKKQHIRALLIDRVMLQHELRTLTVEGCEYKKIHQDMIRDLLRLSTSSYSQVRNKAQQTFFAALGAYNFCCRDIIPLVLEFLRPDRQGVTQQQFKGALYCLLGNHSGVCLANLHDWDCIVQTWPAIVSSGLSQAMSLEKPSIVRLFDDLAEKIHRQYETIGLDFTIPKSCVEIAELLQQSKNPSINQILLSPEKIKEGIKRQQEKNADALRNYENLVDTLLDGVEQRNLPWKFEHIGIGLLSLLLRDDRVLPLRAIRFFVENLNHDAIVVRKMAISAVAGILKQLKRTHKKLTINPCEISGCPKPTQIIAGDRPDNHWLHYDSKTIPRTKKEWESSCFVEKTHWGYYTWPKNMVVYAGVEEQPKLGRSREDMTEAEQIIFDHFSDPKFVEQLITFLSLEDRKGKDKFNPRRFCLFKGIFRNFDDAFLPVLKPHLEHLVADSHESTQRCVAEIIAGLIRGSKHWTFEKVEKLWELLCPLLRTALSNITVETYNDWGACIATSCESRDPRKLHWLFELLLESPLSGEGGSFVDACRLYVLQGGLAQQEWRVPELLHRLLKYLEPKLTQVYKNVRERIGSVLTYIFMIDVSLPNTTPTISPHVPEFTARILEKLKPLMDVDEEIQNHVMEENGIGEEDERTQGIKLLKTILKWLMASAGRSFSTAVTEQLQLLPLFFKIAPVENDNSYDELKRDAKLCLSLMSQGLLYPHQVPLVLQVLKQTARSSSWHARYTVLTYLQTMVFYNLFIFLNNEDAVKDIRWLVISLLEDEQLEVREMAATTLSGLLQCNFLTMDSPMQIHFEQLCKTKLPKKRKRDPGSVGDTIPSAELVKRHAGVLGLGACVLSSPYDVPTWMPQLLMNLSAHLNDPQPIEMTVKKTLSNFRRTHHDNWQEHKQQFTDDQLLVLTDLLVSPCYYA
Sequence of UniProt Q9H814 (Q9H814 whole entry, looked up): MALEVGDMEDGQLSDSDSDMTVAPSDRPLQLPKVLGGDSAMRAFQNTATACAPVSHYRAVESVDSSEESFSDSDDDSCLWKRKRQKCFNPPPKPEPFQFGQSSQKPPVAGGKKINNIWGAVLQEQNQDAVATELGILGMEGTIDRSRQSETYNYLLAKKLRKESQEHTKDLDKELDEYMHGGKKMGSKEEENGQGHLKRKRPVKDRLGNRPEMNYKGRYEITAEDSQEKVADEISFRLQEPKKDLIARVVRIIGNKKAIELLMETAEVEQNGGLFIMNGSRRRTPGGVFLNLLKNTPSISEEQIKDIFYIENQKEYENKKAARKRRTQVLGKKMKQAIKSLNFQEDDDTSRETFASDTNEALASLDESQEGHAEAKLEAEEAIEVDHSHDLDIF
Sequence of UniProt O00233 (O00233 whole entry, looked up): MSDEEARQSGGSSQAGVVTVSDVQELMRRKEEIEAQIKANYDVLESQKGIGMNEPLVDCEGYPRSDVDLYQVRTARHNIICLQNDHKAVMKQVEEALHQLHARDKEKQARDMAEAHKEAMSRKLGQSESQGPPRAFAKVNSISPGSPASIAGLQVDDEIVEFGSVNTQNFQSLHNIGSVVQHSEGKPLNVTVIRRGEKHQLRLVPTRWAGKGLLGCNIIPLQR
Sequence of UniProt O15530 (O15530 whole entry, looked up): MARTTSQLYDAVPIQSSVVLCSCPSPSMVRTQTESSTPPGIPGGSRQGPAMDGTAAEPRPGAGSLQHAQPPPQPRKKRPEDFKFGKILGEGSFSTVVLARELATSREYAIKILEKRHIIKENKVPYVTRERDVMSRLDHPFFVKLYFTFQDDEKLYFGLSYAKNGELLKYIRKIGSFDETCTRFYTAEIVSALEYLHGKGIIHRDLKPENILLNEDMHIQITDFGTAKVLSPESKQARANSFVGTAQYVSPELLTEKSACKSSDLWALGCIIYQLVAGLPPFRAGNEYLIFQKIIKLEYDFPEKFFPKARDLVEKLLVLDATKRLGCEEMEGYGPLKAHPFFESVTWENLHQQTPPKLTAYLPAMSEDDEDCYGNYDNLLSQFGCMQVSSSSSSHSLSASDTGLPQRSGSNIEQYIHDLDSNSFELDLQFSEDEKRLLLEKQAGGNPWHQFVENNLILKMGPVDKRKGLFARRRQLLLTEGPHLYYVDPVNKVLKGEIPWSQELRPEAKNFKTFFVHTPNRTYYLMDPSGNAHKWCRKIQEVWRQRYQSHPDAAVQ

| Target | log2 fold change [1] | log2 fold change (crizotinib) | log2 fold change [2] | log2 fold change [3] | log2 fold change (duvelisib) | log2 fold change (gandotinib) | log2 fold change (tozasertib) | log2 fold change [4] | log2 fold change (doramapimod) | log2 fold change (ispinesib) | log2 fold change (bafetinib) | log2 fold change [5] | log2 fold change (nilotinib) | log2 fold change [6] | log2 fold change (dasatinib) | log2 fold change [7] | log2 fold change [8] | log2 fold change [9] | log2 fold change (tipifarnib) | log2 fold change (mubritinib) |
| --- | --- | --- | --- | --- | --- | --- | --- | --- | --- | --- | --- | --- | --- | --- | --- | --- | --- | --- | --- | --- |
| PSMD1 (UniProt Q99460) | -0.009 | -0.002 | -0.075 | 0.047 | -0.081 | 0 | 0.054 | 0.017 | 0.036 | 0.048 | 0.16 | 0.037 | 0.006 | 0.041 | 0.065 | -0.017 | -0.102 | 0.019 | 0.068 | -0.019 |
| PDPK1 (UniProt O15530) | -0.066 | -0.282 (active) | 0.081 | 0.013 | -0.206 | -0.173 | -0.085 | 0.015 | 0.003 | -0.143 | -0.06 | 0.051 | -0.104 | 0.089 | -0.169 | -0.084 | 0.077 | 0.011 | -0.043 | 0.022 |
| PSMD9 (UniProt O00233) | -0.041 | -0.069 | 0.022 | -0.059 | 0.038 | -0.018 | -0.03 | -0.026 | 0.001 | 0.016 | -0.038 | 0.199 | -0.011 | 0.016 | 0.037 | 0.008 | 0.018 | 0.034 | 0.04 | 0.009 |
| PSMC2 (UniProt P35998) | 0.011 | 0.003 | -0.087 | 0.079 | -0.061 | 0.027 | 0.031 | 0.014 | 0.005 | 0.016 | 0.081 | 0.029 | -0.019 | 0.044 | 0.034 | -0.018 | -0.126 | -0.013 | 0.113 | -0.031 |
| PHAX (UniProt Q9H814) | -0.034 | 0.097 | -0.036 | -0.01 | 0.07 | 0.035 | 0.082 | -0.062 | -0.016 | 0.017 | -0.056 | -0.117 | 0.028 | -0.176 | 0.03 | -0.096 | -0.033 | 0.006 | 0.011 | 0.013 |
| PRKCB isoform 2 (UniProt P05771) | 0.019 | -0.039 | 0.039 | -0.063 | 0.035 | -0.079 | 0.018 | 0.032 | -0.01 | -0.017 | -0.037 | 0.025 | -0.022 | -0.3 (active) | -0.054 | 0.034 | 0.04 | 0 | -0.051 | 0.054 |
| PRKAB2 (UniProt O43741) | -0.08 | -0.245 | 0.021 | -0.231 | -0.154 | -0.484 (active) | 0.044 | 0.051 | -0.041 | 0.143 | 0.027 | -0.01 | -0.022 | -0.184 | -0.16 | 0.082 | 0.142 | -0.034 | -0.046 | -0.02 |
| PRKAR1A (UniProt P10644) | 0.209 | 0.259 | 0.03 | 0.173 | 0.208 | 0.139 | 0.041 | 0.001 | 0 | -0.06 | 0.232 | -0.006 | 0.12 | 0.195 | -0.046 | 0.152 | 0 | 0.281 | 0.231 | -0.169 |
| PTPA (UniProt Q15257) | -0.001 | 0.028 | 0.074 | -0.117 | 0.052 | -0.037 | 0.024 | 0.013 | -0.001 | 0.091 | -0.038 | 0.011 | -0.014 | 0.012 | -0.014 | -0.002 | 0.034 | 0.03 | 0.013 | 0.028 |
| PRKD2 isoform 3 (UniProt Q9BZL6) | -0.275 | -0.39 | 0.108 | -0.111 | 0.066 | 0.017 | 0.048 | -0.014 | 0.023 | -0.129 | -0.16 | 0.045 | -0.204 | -0.698 (active) | -0.139 | -0.145 | 0.057 | 0.045 | -0.123 | 0.099 |
| PPOX (UniProt P50336) | 0.173 | -0.197 | 0.128 | -0.077 | 0.304 | 0.427 | 0.019 | 0.091 | 0.378 | 0.02 | -0.031 | -0.013 | 0.494 | 0.027 | 0.208 | -0.015 | 0.192 | 0.086 | 0.08 | 0 |
| PRPF40A (UniProt O75400) | -0.023 | 0.071 | 0.105 | -0.061 | 0.018 | -0.04 | 0.061 | 0.104 | 0.021 | -0.034 | -0.014 | 0.005 | -0.085 | -0.058 | -0.05 | -0.135 | 0.082 | 0.048 | 0.045 | -0.013 |
| PELO (UniProt Q9BRX2) | 0.026 | -0.15 | -0.037 | 0.158 | 0.011 | -0.096 | 0.001 | 0.07 | 0.077 | -0.336 | 0.068 | 0.155 | -0.021 | -0.067 | -0.054 | -0.02 | 0.042 | 0.061 | -0.136 | -0.111 |
| PARN (UniProt O95453) | 0.028 | -0.095 | 0.125 | -0.025 | 0.048 | -0.127 | 0.024 | 0.069 | -0.037 | -0.021 | -0.104 | 0.019 | -0.018 | -0.073 | -0.182 | -0.011 | -0.003 | 0.018 | -0.01 | 0.076 |
| PSME4 (UniProt Q14997) | 0.036 | -0.161 | 0.013 | 0.052 | 0.02 | -0.082 | -0.078 | 0.093 | 0.045 | -0.09 | 0.069 | 0.141 | -0.057 | 0.016 | -0.084 | -0.098 | 0.015 | -0.006 | -0.036 | 0.052 |
| PDE2A (UniProt O00408) | -0.064 | 0.004 | 0.223 | -0.108 | 0.034 | 0.117 | -0.105 | 0.045 | -0.026 | -0.067 | 0.021 | -0.02 | 0.023 | 0.016 | -0.103 | -0.012 | 0.063 | -0.03 | -0.031 | -0.051 |
